Screening data from PubChem.
Shown is part of a subset that was picked to be rich in hits.
Pf Dd2 inh: Plasmodium falciparum Dd2 growth inhibition; 120,000 compounds, 4.3% hits; Potency, µM (doses to about 28.9 µM), for inactives: at the top dose activity, negative = inhibition, hits mostly inhibitors; P. falciparum Dd2 growth, SYBR Green, 72 h; active means well fitted inhibition curve with a large enough effect;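 further: plate controls were DMSO vehicle for no effect and reference drug for full effect; nearly all actives have a fitted effect of over 65% in size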
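Readout: SYBR Green fluorescence, 485 nm excitation, 535 nm emission, after ~16 h lysis at 37C. Before that, Dd2-infected red cells (2.5% hematocrit) grew 72 h with compound, 29 uM top final concentration.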
An asterisk follows results filed as active; i = inactive; [ ] = remark or other dose. Potency means the concentration at half of the fitted maximal effect.

SMILES	Pf Dd2 inh
Cc1cc(=O)n(CC(=O)Nc2cccc(C(C)C)c2)c(N2CCOCC2)n1	i
OCCn1nc(-c2ccncc2)nc1CC12CC3CC(CC(O)(C3)C1)C2	2.1%
CN(C)C[C@@H]1CN(C)C[C@H]1NS(=O)(=O)c1ccc(Br)cc1	1.78µM*
CN(Cc1ccon1)C(=O)C1CC(=O)N(Cc2ccccn2)C1 (stereo not drawn)	-7.6%
CCN1CCC(N(Cc2ccc3c(c2)OCO3)C(=O)Nc2ccccc2OC)CC1	-24.4%
CCOC(=O)c1cc(-c2ccc(C)cc2)n(CCC(=O)NCCc2ccc(C)cc2)c1C	i
COc1ccc(-c2cc(C(=O)Oc3ccc(C)cc3)c3cc(C)ccc3n2)cc1	i
COc1ccc(Cl)cc1-c1ccc2c(c1)C(=O)N1CCN(C(=O)CN)C[C@H]1C(=O)N2	i
O=C(NCc1cc(F)cc(F)c1)c1nnn2c1COC(c1ccc(Br)cc1)C2 (stereo not drawn)	i
O=C(c1cccc(F)c1)N1CCC(N2C(=O)C(O)C23CCCCC3)CC1 (stereo not drawn)	3.4%
CCOc1ccc(/C=C/C(=O)Nc2ccc3nc(N(CC)CC)cc(C)c3c2)cc1OC	1µM*
COc1ccccc1CN1CCCC(CN(CCN(C)C)C(=O)c2ccccc2OC)C1 (stereo not drawn)	i
Cc1ccc(-c2c(CN3CCN(c4cc(C)ccc4C)CC3)csc2C)cc1	10µM*
O=C1CCN(C(=O)C2CCN(C(=O)CCC3CCCC3)CC2)CCCCCCN1	-9.1%
CCOC(=O)c1ccc(N2C(=O)c3n[nH]c(C)c3C2c2cccc(Br)c2)cc1 (stereo not drawn)	12.6µM*
CCNC(=O)c1n[nH]c2c1CN(C(=O)c1cccc(Br)c1)CC2	i
Cc1ccc(C2Cn3nnc(-c4noc(CCc5ccccc5)n4)c3CO2)cc1 (stereo not drawn)	7.5%
COCCCN1CCc2c(n(Cc3ccccc3)n(-c3ccccc3)c2=O)C1	11.2µM*
Cc1ccc(Cl)cc1NC(=O)Cn1nc2c(cc1=O)CCCCC2	-19.8%
CC(C)S(=O)(=O)CCNc1nccc(-c2cccnc2)n1	-7.1%
COc1cccc(NC(=O)N[C@H]2CCN(C(=O)c3cccn3C)[C@@H]2C(=O)N[C@H](Cc2ccccc2)C(N)=O)c1	0.0%
COCCOC1CCOC2(CCN(C(=O)NCc3ccc(C)cc3)CC2)C1 (stereo not drawn)	-20.5%
Cc1c(C(=O)OC2CCCCC2)[nH]c2c1C(=O)CC(c1ccccc1)C2 (stereo not drawn)	-15.6%
CN1C[C@@H](NC(=O)c2cccnc2)C[C@H]1c1nc(-c2cccnc2)no1	2.3%[44.1 µM]
COc1ccc(-c2cc(N3CCCC(NC(=O)c4cccc(Br)c4)C3)n[nH]2)cc1 (stereo not drawn)	10µM*
SMILES	Pf Dd2 inh
Cc1ccc(-n2nc(C(=O)N3CCN(c4cc(C)ccc4C)CC3)c3c4ccccc4n(C)c3c2=O)cc1	31.0%
COc1ccc(F)cc1[C@@H](NC(=O)C1=NNC(=O)CC1)C1CC(O)C1 (stereo partly drawn)	-23.1%
COc1ccccc1-c1ccnc(N[C@H]2CO[C@H]3[C@@H]2OC[C@@H]3NC(=O)COc2ccccc2)n1	i
O=C1NC2(CN(Cc3cccnc3)C2)Oc2ccccc21	-10.3%[44.1 µM]
COCc1ccc2c(c1)c(OC(C)(C)C(=O)Nc1ccccn1)nn2CCC(C)C	-13.3%[44.1 µM]
Cn1nc2n(c1=O)CCN(C(=O)c1cscn1)CC2	8.8%
COc1ccc(CC(=O)N2[C@H]3CC[C@@H]2c2cnc(-c4ccc(F)cc4)nc2C3)cc1OC	-2.7%
Nc1c(C(=O)Nc2ccccc2Cl)nnn1Cc1cccc(Cl)c1	7.08µM*
COc1cc(C(=O)N2C[C@@H](C)[C@@](C)(O)C2)ccn1	-8.6%
COc1ccc(-c2cc(N3CCC(NC(=O)Cc4ccccc4)CC3)n[nH]2)cc1	-7.8%
Cc1ccc(Cn2c(C(=O)O)c(CNC3CCCC3)c3ccc(C)cc32)cc1	i
COc1ccc(CCNC(=O)CCCn2c(=O)c3ccccc3n(CC(=O)Nc3c(C)cc(C)cc3C)c2=O)cc1OC	-7.2%
CCOC(=O)c1cccc(NC(=O)N2CC[C@@H](CC(=O)Nc3nccs3)[C@@H](CC)C2)c1	-0.4%
Cc1oc2c(c1C(=O)N1CCOCC1)CN(CCC(C)C)CC2	-20.0%
O=C(Nc1ccc2ncnc(N3CCCCC3)c2c1)c1ccc(F)c(F)c1	-7.2%
Cc1ccc(NC(=O)Cn2cccc2-c2nc(-c3ccccc3)no2)c(Cl)c1	4.8%
CCN(CC1CCCN(CCc2cccc(OC)c2)C1)C(=O)CN1CCCC1=O (stereo not drawn)	-11.2%
COc1ccc(C(CC(=O)N2CCCC2)c2cn(Cc3ccccc3)c3ccccc23)cc1OC (stereo not drawn)	i
CC1(C)[C@H](Cc2cc(COc3ccccc3)on2)C[C@@H]1NC(=O)C1CCCC1	i
Cc1ccccc1-c1nc(CS(=O)(=O)CC(=O)Nc2c(C)cccc2C)c(C)o1	4.2%
CC(=O)N1CCc2cc(Br)cc(S(=O)(=O)N3CCN(c4cccc(C(F)(F)F)c4)CC3)c21	10µM*
